These entries were drawn from the full list.
aSyn UTR act – Activators working through SNCA 5'UTR binding (MLPCN). alpha-synuclein 5'UTR reporter, activators screen. AID 1814. activity score, % (tested at 7.5 µM), hits read low. 300,000 compounds, 7.1% hits; in the data active = activity score below about -60%
Numbers without * were called inactive.

SMILES	aSyn UTR act
CCOC(=O)/C=C/c1ccc2oc3ccccc3c(=O)c2c1	-191*
Cc1ccc(C(=O)O/N=C(\N)c2cccnc2)cc1[N+](=O)[O-]	-125*
CC(=O)c1ccc(Nc2nc(C)cc(C)n2)cc1	-126*
Cc1cccc(-c2noc(CSc3ccccc3)n2)c1	-170*
CN(C)c1ccc(NC(=S)NC23CC4CC(CC(C4)C2)C3)cc1	-129*
CNC(=O)c1c(NC(=O)c2cccc(C)c2)sc2c1CCC2	-213*
Cn1ccsc1=NC(=O)c1ccc(S(C)(=O)=O)cc1	-62*
COc1cccc(C(=O)Nc2cccc(OC(C)=O)c2)c1	-90*
CCOC(=O)c1snc(-c2ccc(F)cc2)c1N	-130*
N#Cc1nc(-c2cccs2)oc1NCCc1ccccc1	-111*
Nc1nnnn1/N=C/C=C/c1ccccc1	-115*
COc1ccc(/C(C)=N/NC(=O)c2cccc(S(=O)(=O)N3CCCC3)c2)c(O)c1	78
CN(C)C=Nc1ncc2c([nH]c3ccccc32)c1C#N	-113*
Cc1cccc(NC(=O)Nc2ccc(Br)cc2)n1	-127*
O=C(NCCc1c[nH]c2ccccc12)c1cnc2sccn2c1=O	-152*
c1ccc(-n2cnc3cc(NCc4cccs4)ccc32)cc1	-167*
COC(=O)c1ccc(N2CCN(c3ccccc3)CC2)nc1	-231*
Cc1c(C(=O)Nc2ccccc2[N+](=O)[O-])csc1-c1ccccc1	-142*
O=C(NC(=S)Nc1ccccc1F)c1ccc(Br)o1	-66*
CC(=O)c1cnc(-c2ccccc2Cl)s1	-82*
COCC(=O)Nc1nc(-c2ccc(-c3ccccc3)cc2)cs1	-220*
COc1ccc(OCC(=O)Nc2ccccc2O)cc1	-160*
COc1cc(NC(=O)c2cccs2)ccc1NC(=O)c1ccco1	-149*
O=C(Nc1ccc(Cl)cn1)C1COc2ccccc2O1 (stereo not drawn)	-137*
Cn1c(/C(C#N)=C(\O)c2ccc([N+](=O)[O-])s2)nc2ccccc21	-115*
SMILES	aSyn UTR act
Cc1ccc(-c2nnc(SCC#CCOC(=O)c3cccs3)o2)cc1	-71*
CCSc1nnc2nc3[nH]c4c(C)cccc4c3nn12	-147*
O=C(COC(=O)CNC(=O)c1cccs1)Nc1ccccc1C(F)(F)F	-95*
Cc1ccnc(NC(=O)c2ccc([N+](=O)[O-])s2)c1	-238*
CCOC(=O)N1CCC(Nc2ncnc3c2cnn3-c2ccc(Cl)cc2)CC1	-133*
CCCC1=Nc2cc(C(=O)NCCCOCC)ccc2Sc2ccccc21	67
CCOC(=O)c1ccc(NC(=O)N2CCc3ccccc32)cc1	-189*
N/C(=N/OC(=O)c1ccccc1Cl)c1nonc1N	-85*
Cc1ccc(N=Nc2c(N)nn(-c3ccccc3)c2N)cc1	-183*
O=C(Nc1ccccc1)C1=C[C@H](c2ccc3c(c2)OCO3)C[C@H](OCCCCO)O1	-89*
C(=N\Nc1cc(N2CCCCC2)ncn1)/c1ccco1	-129*
Nc1ccc(-c2ncc(-c3ccccc3)o2)cc1	86
COc1cccc(Nc2ncnc3nc[nH]c23)c1	-83*
C/C(=N\Nc1cc(Cl)nc(C)n1)c1ccccc1	-142*
O=C(c1cc(-c2ccncc2)nc2c(Cl)cccc12)N1CCN(c2ccccc2F)CC1	99
O=C(Nc1ccc2oc(=O)ccc2c1)c1ccc2ccccc2c1	-67*
CC(C)NC(=S)N/N=C/c1ccc(N2CCOCC2)cc1	-87*
N#C/C(=C\C=C\c1ccccc1)C(=O)NCc1cccnc1	-70*
CCSc1nnc2c(n1)[nH]c1c(C)cccc12	-208*
CC(C)c1nnc(NC(=O)c2ccc3c(c2)OCO3)s1	57
O=C(NCCc1ccccc1)c1cccs1	-94*
O=c1c2cnn(-c3ccccc3)c2nc(-c2cccs2)n1-c1cccc(Cl)c1	-63*
Cc1ccc(C(NC(=O)NCCCN2CCOCC2)=C(Cl)Cl)cc1F	-70*
CCCOc1ccc(/C=C/C(=O)N2CCOCC2)cc1	-68*
Cc1ccc(C(=O)Nc2cccc(-c3ccc(N4CCOCC4)nn3)c2)cc1C	-73*
SMILES	aSyn UTR act
Cc1cc2nc(/C=C/c3cccnc3)[nH]c2cc1C	92
Cc1cccc(N2CCN(C(=O)c3c(-c4ccccc4)noc3C)CC2)c1C	65
O=C(COc1ccc([N+](=O)[O-])cc1)NNC(=O)c1cccs1	-78*
N#Cc1ccc(-c2cccnc2)nc1SCC(=O)c1ccccc1	-116*
COc1ccc(C(=O)Oc2ccc3oc(=O)sc3c2)cc1	-89*
COc1cc(SC)ccc1C(=O)OCC(=O)NC1CCCC1	-94*
COc1ccc(Nc2nccc3c2ncn3C)cc1	21
NC(=O)c1ccsc1NC(=O)CSc1ccccc1F	-119*
O=C(/C=C/N1CCOCC1)c1coc2ccccc12	-104*
COc1ccc(/C=N/Nc2nncc3ccccc23)cc1	67
Cc1cccc(-n2[nH]c3c4c(ccc3c2=O)C(=O)c2ccccc2C4=O)c1	-62*
Cc1ccccc1C(=O)N/N=C/c1ccccn1	-80*
